This is a sample that favours compounds with a hit; in the whole collection about 2.5% have one here.
D2 PAM-1 = Beta-Arrestin HTS for Positive Allosteric Modulators of the Human D2 Dopamine Receptor: Potentiators; potentiation, % (test concentration not listed); AID 624464, 2012; DiscoveRx D2 beta-arrestin cells, luminescence, 90 min; 100% = 57 uM dopamine signal; D(2) dopamine receptor (Homo sapiens), P14416; hit rate 0.23% among 360,000; in the data active = potentiation above about 50%; inconclusive = mostly about 30% to 49%
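PathHunter D2 cells, attached overnight at 37 deg C, received compound in DMSO plus dopamine at EC20 (50 nM final) for 90 min at 37 deg C. Beta-arrestin recruitment was read as luminescence after 1 h with detection reagent at ambient temperature.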
D2 PAM-2 = HTS Assay for Positive Allosteric Modulators of the Human D2 Dopamine Receptor: Primary Screen for Potentiators. HEK293 T-REx D2, calcium flux, EC20 dopamine potentiation. hit rate 0.34% among 340,000. potentiation, % at 10 µM. D(2) dopamine receptor (Homo sapiens), P14416;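 active = potentiation over 3 SD above the plate norm, cut at about 30% in these data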
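Cells plated with tetracycline inducer and held overnight at 30 C; calcium dye loaded 30–90 min at room temperature; baseline taken, compound added and read 180 s; EC20 dopamine then added and read 180 s.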
D2 ag-1 = HTS Assay for Allosteric Agonists of the Human D2 Dopamine Receptor: Primary Screen for Agonists; activation, % at 2 µM; HEK293 T-REx D2 cells, calcium flux agonist mode; hit rate 0.53% among 340,000; AID 485358, 2010; D(2) dopamine receptor (Homo sapiens), P14416;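 active = activation over 3 SD above normal in the single-dose calcium agonist read, cut at about 30% in these data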
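In this primary screen, compounds producing a positive calcium signal within 180 s of addition to tetracycline-induced, force-coupled HEK293 Trex D2 cells are flagged; cells are dye-loaded with a no-wash calcium kit beforehand.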
D2 antag = HTS Assay for Allosteric Antagonists of the Human D2 Dopamine Receptor: Primary Screen for Antagonists; HEK293 TREx D2 cells, calcium flux, dopamine EC80; inhibition, % at 10 µM; hit rate 2% among 340,000; in the data active = inhibition above about 30%; inactive = below that, where a call was filed
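In this primary screen, negative modulation is detected by tracking calcium flux after an EC80 dopamine challenge in inducible HEK293 T-REx D2 cells preexposed to test compound for 180 s.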
D2 ag-2 = Beta-Arrestin HTS for Positive Allosteric Modulators of the Human D2 Dopamine Receptor: Agonists; activation, % (no concentration beside the values); D(2) dopamine receptor (Homo sapiens), P14416; hit rate 0.084% among 360,000; AID 624465, 2012; DiscoveRx PathHunter D2 beta-arrestin, luminescence, 90 min; 100% = 57 uM dopamine signal; in the data active = activation above about 40%; inconclusive = between about 15% and that limit
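DiscoveRx PathHunter D2 beta-arrestin cells (2,100/well) attached overnight, then compound-stimulated 90 min at 37 C in HBSS/10 mM HEPES/0.1% Tween-20 buffer; beta-galactosidase complementation read by luminescence after 1 h at ambient temperature. Dopamine 57 uM final (EC100) as control.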
Anesthetic bind = qHTS Assay for Identification of Novel General Anesthetics; apoferritin/1-aminoanthracene competitive binding, fluorescence; Potency, µM (doses to about 77.5 µM), most hits filed as inhibitors; hit rate 0.074% among 350,000; AID 485281, 2010; note: nearly all actives have a fitted effect of over 20% in size
Target sequence (P02791 2-175 limits assumed): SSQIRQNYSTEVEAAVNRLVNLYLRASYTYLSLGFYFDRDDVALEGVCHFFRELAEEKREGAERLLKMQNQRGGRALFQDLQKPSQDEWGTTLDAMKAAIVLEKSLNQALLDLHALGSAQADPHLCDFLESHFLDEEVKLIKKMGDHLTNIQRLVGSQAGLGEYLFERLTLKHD
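Read-out: endpoint 1-AMA fluorescence, excitation 380 nm and emission 535 nm, after compounds sit 10 min at room temperature with 10 uM horse-spleen apoferritin in 50% saturated 1-AMA/PBS. Values come from four-parameter Hill fits.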
D3 ag = qHTS of D3 Dopamine Receptor Agonist: D3 Dopamine Receptor B-arrestin Agonist Confirmatory Assay; shares compounds with D2 ag-1; DiscoveRx D3 beta-arrestin cells, luminescence, 90 min; Potency, µM (highest dose often 76.9 µM), actives largely listed as activators; hit rate 4% among 2,300; note: nearly all actives have a fitted effect of over 70% in size
Target sequence (P35462 whole entry, looked up): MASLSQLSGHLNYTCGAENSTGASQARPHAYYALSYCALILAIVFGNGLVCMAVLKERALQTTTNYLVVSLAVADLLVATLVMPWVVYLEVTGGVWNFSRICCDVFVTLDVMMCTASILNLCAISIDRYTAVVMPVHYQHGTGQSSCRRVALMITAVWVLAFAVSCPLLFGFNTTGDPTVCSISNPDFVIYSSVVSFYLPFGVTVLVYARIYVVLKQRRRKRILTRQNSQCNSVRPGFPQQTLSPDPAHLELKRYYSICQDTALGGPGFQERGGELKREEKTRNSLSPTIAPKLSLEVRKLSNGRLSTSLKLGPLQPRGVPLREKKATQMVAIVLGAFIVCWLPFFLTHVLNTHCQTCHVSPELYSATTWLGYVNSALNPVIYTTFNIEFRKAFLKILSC
D2 ag-3 = qHTS of D3 Dopamine Receptor Agonist: D2 Dopamine Receptor B-arrestin Agonist Counterscreen. shares compounds with D2 ag-1. DiscoveRx PathHunter D2 beta-arrestin, luminescence, 90 min; response scale: percent relative to full dopamine signal. Potency, µM (highest dose often 76.9 µM), most hits filed as activators. hit rate 5.9% among 2,300; note: nearly all actives have a fitted effect of over 70% in size
Of the large screens only hits and unclear results are named; the others gave an inactive call (follow-up assays come after a bar, where shown). Unless noted, calls come from the whole dose curve; as a rule, active = well fitted curve in the direction sought with a large enough effect; inconclusive = small, poorly fitted or top-dose-only effect, or another doubt; inactive = no such curve, though single readings can be large; an effect the other way counts as inactive or inconclusive.

Cc1cccc(C2CN(C)CCc3c2cc(O)c(O)c3Cl)c1 (stereo unspecified)	D2 ag-1 52, D2 antag 79 (no result: Anesthetic bind) | D3 ag inconclusive | D2 ag-3 inactive
COc1ccc(NC(=O)C(=O)NCCN2CCN(C(=O)c3cccs3)CC2)cc1	D2 antag 44 | D3 ag inconclusive | D2 ag-3 inactive
COc1cc(CCCN[C@H](CN)Cc2ccccc2)cc(OC)c1OC	none (no result: Anesthetic bind)
O=C(CN(Cc1cccs1)C(=O)CNS(=O)(=O)c1ccc(F)cc1)NCC1CCCO1 (stereo unspecified)	none
O=C(Nc1ccccc1F)c1oc2ccccc2c1NC(=O)C12CC3CC(CC(C3)C1)C2	none (no result: D2 PAM-1, D2 antag, D2 ag-2)
CNC(=S)N(CCc1c(C)[nH]c2ccc(OC)cc12)Cc1cccnc1	none | D3 ag inactive | D2 ag-3 inactive
COc1cc(C(=O)N/N=C\c2ccccc2)c([N+](=O)[O-])c(OC)c1OC	none
O=C(NCCN1CCN(c2ccccc2)CC1)c1ccc2c(c1)[nH]c(=S)n1c3ccccc3nc21	D2 ag-1 48, D2 antag 34 | D3 ag inconclusive | D2 ag-3 inactive
CCCn1c(/C=C/c2ccco2)nc2ccccc21	none | D3 ag inactive | D2 ag-3 inactive
COc1ccc(CCn2c(C3CCCCC3)nc3c(c(=O)c4ccccc4n3C)c2=O)cc1OC	none
CC(COc1ccccc1)N(CCCl)Cc1ccccc1 (stereo unspecified)	D2 ag-1 90.3, D2 antag 60.9 | D3 ag inactive | D2 ag-3 inactive
Cn1cc(CNCc2ccc(-n3cccn3)cc2)c(-c2ccccc2F)n1	D2 ag-1 46, D2 antag 44, D2 ag-2 inconclusive | D3 ag inactive | D2 ag-3 inconclusive
Fc1ccc(-[n+]2nc(Nc3ccccc3)sc2-c2cccc(Cl)c2Cl)cc1	none
O=C(C[n+]1ccccn1)c1ccccc1	none
CCCCn1c(N)c(N(CCOC)C(=O)Cn2c(=O)cnc3ccccc32)c(=O)[nH]c1=O	none (no result: Anesthetic bind) | D3 ag inactive | D2 ag-3 inactive
Cc1cc(C)nc(NC2=NCC(=O)N2c2ccc(F)c(Cl)c2)n1	none
Cc1cccc(OCCCCN2CCNCC2)c1	none (no result: D2 PAM-2, D2 ag-1, D2 antag, Anesthetic bind)
COc1ccc(S(=O)(=O)NCC2CCCN(C(=O)c3cccs3)C2)cc1 (stereo unspecified)	none (no result: D2 ag-1, D2 antag)
COc1cccc(-n2c(N)cc(=O)nc2SCC(=O)N2CCN(c3ccccc3)CC2)c1	none | D3 ag inactive | D2 ag-3 inactive
CC(=O)c1cccc(OCC(O)CNCC2CCCCC2)c1 (stereo unspecified)	none
O=C(c1ccc(Cl)cc1Cl)c1ncc(C(F)(F)F)cc1Cl	Anesthetic bind inconclusive
O=C1c2ccccc2C(=O)c2c1ccc(O)c2O	none (no result: D2 PAM-2, D2 ag-1, D2 antag)
Cc1ccc(C(=O)N/C(=C\c2cn(S(=O)(=O)N(C)C)c3ccccc23)C(=O)NCCCn2ccnc2)cc1	none
Cc1ccc(-c2nc3cc(NC(=O)C(C)C)ccc3o2)cc1	none
Cc1ccc(C)c(-n2nnnc2SCC(=O)NCCC2=CCCCC2)c1	none
O=C(CN1CCN(c2ccccn2)CC1)Nc1ccc(F)cc1F	D2 ag-1 59.4 | D3 ag inactive | D2 ag-3 inconclusive
O=C(c1ccc(CN2CCc3ccccc3C2)cc1)N1CCN(c2ccc(F)cc2)CC1	none (no result: D2 PAM-2, D2 ag-1, D2 antag, Anesthetic bind)
CC(C(=O)N1CCCc2ccccc21)N1CCN(c2ccccn2)CC1 (stereo unspecified)	none
O=C(CSC1=NS(=O)(=O)c2cc(Cl)ccc2N1)NCCc1ccccc1	D2 ag-1 41 (no result: Anesthetic bind) | D3 ag inactive | D2 ag-3 inactive
CN(CCNC(=O)C1CCC(=O)N(Cc2ccc(Cl)cc2)C1)CCc1ccccc1 (stereo unspecified)	D2 ag-1 45 | D3 ag inactive | D2 ag-3 inactive
CN=c1scc(C)n1/N=C/c1ccc(O)c(O)c1O	D2 PAM-1 93, D2 ag-1 40, D2 ag-2 52, Anesthetic bind inconclusive | D3 ag 40µM | D2 ag-3 inactive
O=C(O)c1cc(S(=O)(=O)Nc2cccc3ccccc23)c(Cl)cc1Cl	none
Cc1ccc(CNc2nc3c(S(=O)(=O)c4ccc(C)c(C)c4)nnn3c3ccc(Cl)cc23)cc1	none (no result: D2 PAM-1, D2 antag, D2 ag-2)
CCNC(=O)C1CC(=O)N(Cc2ccc3c(c2)OCO3)C(=Nc2ccc(F)cc2)S1 (stereo unspecified)	none
O=C(N/N=C/c1c(O)ccc2ccccc12)c1cccnc1	none
CCOC(=O)C1CCCN(C(=O)Cn2nc(C)c3c(C)n(-c4ccccc4)nc3c2=O)C1 (stereo unspecified)	Anesthetic bind inconclusive | D3 ag inactive | D2 ag-3 inactive
CCC(=O)NNc1ncnc2c1cnn2C	D2 antag 47.6 | D3 ag inactive | D2 ag-3 inactive
COc1ccc(C(=O)NCC(=O)N/N=C/c2cn[nH]c2-c2ccccc2)cc1	Anesthetic bind inconclusive (no result: D2 PAM-2) | D3 ag inactive | D2 ag-3 inactive
COc1ccc(NC(=O)c2ccc(CN3CCN(c4ccccc4)CC3)cc2)cc1	D2 ag-1 86.4, D2 antag 82.4, D2 ag-2 inconclusive | D3 ag inactive | D2 ag-3 14.1µM
CCc1ccccc1NC(=S)N1CCN(c2ccccc2F)CC1	none | D3 ag inactive | D2 ag-3 inactive
O=C1N=C(N2CCOCC2)S/C1=C\c1ccc(-c2ccccc2Cl)o1	D2 ag-1 41.6 | D3 ag inactive | D2 ag-3 inconclusive
O=C(CSc1ccc(-c2ccccn2)nn1)Nc1cccc(F)c1	D2 ag-1 71.1, Anesthetic bind inconclusive | D3 ag inactive | D2 ag-3 inactive
COc1ccc(/C(O)=C/c2nc3ccc(C(=O)NCCc4cccc(C)c4)cc3[nH]c2=O)cc1OC	none | D3 ag inactive | D2 ag-3 inconclusive
